Compound activity (PubChem)
MmCpn inh: M. maripaludis TRiC chaperonin inhibition | purified Mm-Cpn ATPase, ADP Transcreener TR-FRET | Potency, µM (series often up to 76.9 µM), hits mostly inhibitors | 330,000 tested, 0.031% active | AID 504842; note: nearly all actives have a fitted effect of over 80% in size
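ATPase turnover read by TR-FRET ADP competition (Eu cryptate antibody/ADP-d2, 665/590 nm): 10uM ATP final, 25nM Mm-CPN final, 30 min 37degC after 10-min compound preincubation, pH 7.4 Tris/KCl/MgCl2/DTT buffer.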
TSHR antagonist: human thyrotropin receptor antagonism; AID 504810; activity change, negative = inhibition, % at 11.5 µM; 330,000 tested, 0.2% active; TSHR-expressing cells, TSH-stimulated cAMP HTRF, 2 h; hits give low values;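 active = activity change below a set negative limit, meaning inhibition stronger than a set level, cut at about -70% in these data; inconclusive = activity change between two set negative limits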
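Competitive HTRF cAMP read-out (cryptate anti-cAMP antibody, cAMP-d2; 30 min, room temperature) in freshly harvested TSHR cells. Compounds added before TSH at EC80 (4nM final), followed by 2 hours' incubation at 37 deg C.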
CCT chaperon mod: changes cytosolic chaperonin activity | activity change, % (concentration not given with the values), hits read low | purified chaperonin ATPase assay, HTRF ADP detection, 30 min | 360,000 tested, 0.3% active; in the data active = activity change below about -30%
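TRiC at 40 or 20 nM final (batch-dependent) in 30 mM Tris pH 7.4, 100 mM KCl, 5 mM MgCl2, 1 mM DTT, with compound at single 76 uM and 10 uM ATP, 30 min at 37 deg C. ADP detected by HTRF Transcreener, 665/615 ratio.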
B2AR arrestin: recruits beta-arrestin to the human beta2-adrenergic receptor; P07550; beta-arrestin recruitment to beta2AR, cell-based reporter; Potency, µM (doses to about 46.1 µM), actives largely listed as activators; 330,000 tested, 0.02% active; note: nearly all actives have a fitted effect of over 65% in size
Target sequence (P07550 whole entry, looked up): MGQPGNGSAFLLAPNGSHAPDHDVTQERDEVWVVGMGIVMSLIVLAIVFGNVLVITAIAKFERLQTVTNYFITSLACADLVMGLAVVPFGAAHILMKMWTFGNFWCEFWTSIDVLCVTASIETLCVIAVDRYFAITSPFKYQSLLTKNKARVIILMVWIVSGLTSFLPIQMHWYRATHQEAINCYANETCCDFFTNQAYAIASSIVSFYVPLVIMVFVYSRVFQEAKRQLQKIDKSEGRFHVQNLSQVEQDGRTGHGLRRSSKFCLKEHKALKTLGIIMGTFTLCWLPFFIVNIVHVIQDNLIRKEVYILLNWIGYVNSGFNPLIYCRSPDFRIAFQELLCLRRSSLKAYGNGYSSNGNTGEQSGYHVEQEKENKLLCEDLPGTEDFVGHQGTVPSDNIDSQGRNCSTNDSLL
TCR act: T cell receptor activation | primary human leukocytes, anti-CD3, IL-2 HTRF, 48 h | Potency, µM (series often up to 9.22 µM), hits mostly activators | 330,000 tested, under 10 active | AID 504894
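Readout: HTRF IL-2, Eu-cryptate/d2 antibody pair, 320nm excitation, 665nm emission. Stimulus: a-CD3 beads, no co-stimulation. Cells: primary human leukocytes. Exposure: 48 hr with compound.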
Each line names hits and unclear results; the compound was inactive in the other large screens. Sampled rows, rich in hits. Any-hit rate of the full collection: about 0.5%. Unless noted, calls come from the whole dose curve; as a rule, active = well fitted curve in the direction sought with a large enough effect; inconclusive = small, poorly fitted or top-dose-only effect, or another doubt; inactive = no such curve, though single readings can be large; an effect the other way counts as inactive or inconclusive.

CC1CCCN(CCCNC(=O)c2nn(C)c3c2CS(=O)(=O)c2ccccc2-3)C1 (configuration not stated)	CCT chaperon mod -76
O=C1C=CC(=O)N1CCCCCCN1C(=O)C=CC1=O	TSHR antagonist -98.6
Oc1ccc(/C=N\Nc2cc(N3CCOCC3)nc(N3CCOCC3)n2)c(O)c1	CCT chaperon mod -52
Cc1cccc2cc(C#N)c(SCC(=O)N3CC(=O)Nc4ccccc43)nc12	MmCpn inh inconclusive, CCT chaperon mod -45
CCC(C)NC(=O)CSc1nc2c(sc3ccccc32)c(=O)n1CCCN1CCOCC1 (configuration not stated)	none
N#C/C(=C\c1ccc(O)c([N+](=O)[O-])c1)c1nc2ccccc2s1	TSHR antagonist inconclusive
Cc1cc(C)c(S(=O)(=O)NCCn2c(C)cc3ccccc32)c(C)c1	MmCpn inh 35µM
CCN(CC)S(=O)(=O)c1cccc(-c2nnc(SCCOc3ccc(Cl)cc3)o2)c1	none
Cn1nc(C(F)(F)F)c(-c2ccc(Br)cc2)c1NC(=O)c1ccco1	none
Cc1ccc(NC2=C(C(=O)c3ccccc3)N(C)S(=O)(=O)c3ccccc32)cc1	none
CCCN1CCC2(CC1)NC(C(=O)O)Cc1c2[nH]c2ccccc12 (configuration not stated)	none
Cc1cccc(CC(=O)N2CCC(n3nccc3NC(=O)C3CC3)CC2)c1	CCT chaperon mod -56
CCC1CCCCN1C(=O)CSc1nc(N)cc(=O)[nH]1 (configuration not stated)	none
COc1ccc(-c2cc(C(F)(F)F)c(C#N)c(SCC(=O)Nc3ccccc3C#N)n2)cc1	CCT chaperon mod -45
CNc1c(NS(=O)(=O)c2ccc(OC)c(Cl)c2)c(=O)oc2ccccc12	CCT chaperon mod -63.5
Nc1nc(C2CCCCC2)cs1	none
CCNc1c(NS(=O)(=O)c2ccc(OC)c(Cl)c2)c(=O)oc2ccccc12	none
CCC1CCCCN1S(=O)(=O)c1ccc(NC(=O)c2nc(S(C)(=O)=O)ncc2Cl)cc1 (configuration not stated)	TSHR antagonist -84
COc1cc(/C=C2/SC(=S)NC2=O)ccc1OS(=O)(=O)c1ccc(C)cc1	TSHR antagonist inconclusive
COc1cc(C)ccc1NC(=O)c1ccc(S(=O)(=O)N2CCOCC2)cc1	CCT chaperon mod -30.1
O=C(NCCC1=CCCCC1)C(=O)NCC1OCCCN1S(=O)(=O)c1ccc(F)cc1 (configuration not stated)	none
Cc1cccc(C)c1Nc1n[nH]c(=S)s1	none (no result: MmCpn inh, TSHR antagonist, B2AR arrestin, TCR act)
COc1ccc(CNCc2cc(C)c(OC)cc2C)c(OC)c1	TSHR antagonist -129
CN1C=CC=C/C1=C1/SC(=S)N(Cc2ccccc2)C1=O	CCT chaperon mod -62
CC(C)n1nc(C(=O)Nc2ccc(-n3cnnn3)cc2)c2ccccc2c1=O	CCT chaperon mod -31
Cc1cc(C(=O)OCC(=O)NC2CCS(=O)(=O)C2)c2ccccc2n1 (configuration not stated)	none
COc1cc(Cn2c(=O)c3c(OC)c(C)cnc3n(C)c2=O)cc(OC)c1	CCT chaperon mod -52
COc1cccc(/C=N/NC(=S)Nc2cccc(S(=O)(=O)N(C)C)c2)c1	B2AR arrestin 17.8µM
O=S(=O)(NCCCN1CCN(c2ccccc2F)CC1)c1cccc2cccnc12	none
COc1ccc(NCN2C(=O)CCC2=O)cc1	none
Cn1nc(C(=O)OCC(=O)NCc2ccc(Cl)cc2)c2ccccc2c1=O	none
Cc1c(C(=O)N2CCOCC2)c(S(=O)(=O)Nc2ccccc2)c(C)n1C	CCT chaperon mod -53
O=c1oc(-c2cccs2)nc2sc3c(c12)CCCC3	none
COC(=O)[C@@]1(Cc2ccccc2)[C@H]2C(=O)N(C)C(=O)[C@H]2[C@H]2CN=C(SCc3ccc(C)cc3)N21	CCT chaperon mod -60
CCOCCCNC(=O)C(c1ccc(OC)cc1)N(Cc1ccc2c(c1)OCO2)C(=O)c1ccccn1 (configuration not stated)	none
Fc1ccc2[nH]c3c(N4CCc5ccccc5C4)ncnc3c2c1	TSHR antagonist inconclusive
CCOc1ccc(NC(=O)CN(C)C(=O)c2cn(-c3ccc(C)cc3)nc2-c2cccc(OC)c2)cc1OCC	none (no result: MmCpn inh, TSHR antagonist, B2AR arrestin)
